Our source for the growth inhibition values is PubChem BioAssay (NCI).

Structures are written as SMILES. Compounds without any hit were thinned out: in the full panel of roughly 79,000, 15% have a hit. A number with no mark means an inactive call. Calls of active or inactive are those of the source. No stated cut-off is given here; in the data, active means growth inhibition above about 70%; inactive means the rest.

Experiment [1] can be described thus: NCI Yeast Anticancer Drug Screen. Data for the rad50 strain (AID 155).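 Further: 0% = growth of vehicle-only cultures of the same strain.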 Conditions: S. cerevisiae rad50 strain growth inhibition, stronger effect = higher value. The essentials:
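Yeast carrying a defined DNA repair defect were exposed to test compounds, and growth was compared with vehicle-treated controls to give percent inhibition.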

A short description of experiment [2]: NCI Yeast Anticancer Drug Screen. Data for the mec2-1 strain (AID 157). Conditions: S. cerevisiae mec2-1 strain, stronger effect = higher value. The procedure, abridged: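 Growth inhibition is read against vehicle-treated controls after compound exposure of the mec2-1 yeast strain, which is defective in DNA damage repair or cell cycle control.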
A short description of experiment [3]: NCI Yeast Anticancer Drug Screen. Data for the sgs1 mgt1 strain (AID 161).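 Further: 0% = growth of cultures given vehicle only.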 As to conditions: S. cerevisiae sgs1 mgt1 strain, stronger effect = higher value. The procedure, abridged:
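Compounds are added to genetically altered yeast, and growth is compared with cultures given vehicle alone to give percent inhibition.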

Experiment [4] in a line: NCI Yeast Anticancer Drug Screen. Data for the cln2 rad14 strain (AID 165).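 Further: 0% = growth equal to vehicle treated cultures.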 As to conditions: S. cerevisiae cln2 rad14 strain, stronger effect = higher value. The essentials:
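Growth inhibition, relative to vehicle-treated controls, is the read-out. The test organism is a yeast strain with defined genetic alterations, cln2 rad14.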

Experiment [5] can be described thus: NCI Yeast Anticancer Drug Screen. Data for the bub3 strain (AID 167). As to conditions: S. cerevisiae bub3 mutant strain, stronger effect = higher value. The essentials: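 Compounds were applied to a genetically altered yeast strain carrying a cell-cycle control defect. Growth inhibition was scored against vehicle-treated controls.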
Experiment [6] can be described thus: NCI Yeast Anticancer Drug Screen. Data for the mlh1 rad18 strain (AID 175). As to conditions: S. cerevisiae mlh1 rad18 strain growth inhibition, stronger effect = higher value. The essentials:
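Cells of a genetically altered yeast strain, deficient in DNA damage repair, were treated with compound. Their growth was then compared with that of vehicle-treated cultures to give inhibition.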

Where [7] appears, read: at 5.0 µM (retest, dose inferred, filed as 0.5).
Setting [8] is: at 50.0 µM (retest, dose inferred, filed as 5.0).

Regarding `O=C(NC1=C(Cl)C(=O)c2ccccc2C1=O)C(=O)C(C(=O)c1ccc2ccccc2c1)C1OC(=O)c2ccccc21` (stereo unspecified), the growth inhibition in experiment [1] (setting [7]) is 33%; in experiment [1] (setting [8]), 85% (active); in experiment [1] (at 50.0 µM) it was 89.8% (active); in experiment [2] (setting [7]) it was 16%; in experiment [2] (setting [8]) it was 59%; in experiment [2] (at 50.0 µM), 63.5%. The growth inhibition was 30% in experiment [3] (setting [7]); 98% (active) in experiment [3] (setting [8]); 88.5% (active) in experiment [3] (at 50.0 µM); 20% in experiment [4] (setting [7]); 95% (active) in experiment [4] (setting [8]); 88.1% (active) in experiment [4] (at 50.0 µM). Besides, the growth inhibition is 22% in experiment [5] (setting [7]); 99% (active) in experiment [5] (setting [8]); 85.3% (active) in experiment [5] (at 50.0 µM); 26% in experiment [6] (setting [7]); 83% (active) in experiment [6] (setting [8]); 88.8% (active) in experiment [6] (at 50.0 µM).

As for `Cc1ccc(/[N+]([O-])=C/c2ccccc2)cc1`, the growth inhibition in experiment [1] (setting [7]) is -2%; in experiment [1] (setting [8]), -23%; in experiment [1] (at 50.0 µM), 98.2% (active); in experiment [2] (setting [7]) it was 4%; in experiment [2] (setting [8]) it was -17%; in experiment [2] (at 50.0 µM), 99.2% (active). Also, the growth inhibition is -13% in experiment [3] (setting [7]); -2% in experiment [3] (setting [8]); 95.7% (active) in experiment [3] (at 50.0 µM); -46% in experiment [4] (setting [7]); -25% in experiment [4] (setting [8]); 52.8% in experiment [4] (at 50.0 µM). The growth inhibition in experiment [5] (setting [7]) was -12%; in experiment [5] (setting [8]) it was 13%; in experiment [5] (at 50.0 µM) it was 99% (active); in experiment [6] (setting [7]), -27%; in experiment [6] (setting [8]), -20%; in experiment [6] (at 50.0 µM), 79.2% (active).

With `C=CC1(NC(=O)c2ccccc2)CCC(C(C)(C)C)CC1` (stereo unspecified), the growth inhibition was -10% in experiment [1] (setting [7]); 96% (active) in experiment [1] (setting [8]); 48.9% in experiment [1] (at 50.0 µM); -5% in experiment [2] (setting [7]); 89% (active) in experiment [2] (setting [8]); -0.2% in experiment [2] (at 50.0 µM). Besides, the growth inhibition was -5% in experiment [3] (setting [7]); 94% (active) in experiment [3] (setting [8]); 43.6% in experiment [3] (at 50.0 µM); 5% in experiment [4] (setting [7]); 86% (active) in experiment [4] (setting [8]); 10.6% in experiment [4] (at 50.0 µM). Further, the growth inhibition is 2% in experiment [5] (setting [7]); 95% (active) in experiment [5] (setting [8]); 49.9% in experiment [5] (at 50.0 µM); -7% in experiment [6] (setting [7]); 93% (active) in experiment [6] (setting [8]); 40.4% in experiment [6] (at 50.0 µM).

`O=[N+]([O-])c1cc(Cl)cc2c1nc(NCCO)c1ccccc12`: the growth inhibition in experiment [1] (setting [7]) was 76% (active); in experiment [1] (setting [8]) it was 90% (active); in experiment [1] (at 50.0 µM), 75.1% (active); in experiment [2] (setting [7]), 26%; in experiment [2] (setting [8]) it was 67%; in experiment [2] (at 50.0 µM), 45.2%. Also, the growth inhibition in experiment [3] (setting [7]) is 63%; in experiment [3] (setting [8]), 93% (active); in experiment [3] (at 50.0 µM) it was 79.7% (active); in experiment [4] (setting [7]), 46%; in experiment [4] (setting [8]), 79% (active); in experiment [4] (at 50.0 µM), 65%. Moreover, the growth inhibition in experiment [5] (setting [7]) is 20%; in experiment [5] (setting [8]), 85% (active); in experiment [5] (at 50.0 µM), 79.9% (active); in experiment [6] (setting [7]), 86% (active); in experiment [6] (setting [8]), 93% (active); in experiment [6] (at 50.0 µM) it was 89.5% (active).

For `Nc1ccccc1-c1nc2c(ccc3ccccc32)[nH]1`, the growth inhibition in experiment [1] (setting [7]) is -1%; in experiment [1] (setting [8]), 10%; in experiment [1] (at 50.0 µM), 79.7% (active); in experiment [2] (setting [7]), -17%; in experiment [2] (setting [8]) it was -10%; in experiment [2] (at 50.0 µM), 4.6%. Further, the growth inhibition in experiment [3] (setting [7]) was -16%; in experiment [3] (setting [8]), -5%; in experiment [3] (at 50.0 µM) it was 88.8% (active); in experiment [4] (setting [7]) it was 8%; in experiment [4] (setting [8]) it was -10%; in experiment [4] (at 50.0 µM), 24.6%. The growth inhibition in experiment [5] (setting [7]) is -3%; in experiment [5] (setting [8]), 2%; in experiment [5] (at 50.0 µM), 62.3%; in experiment [6] (setting [7]), 0%; in experiment [6] (setting [8]), -18%; in experiment [6] (at 50.0 µM), 80.5% (active).

For the compound `O=C1C=CC(=O)N1c1ccccc1` (tested in a mixture with another compound), the growth inhibition was 0% in experiment [1] (setting [7]); 20% in experiment [1] (setting [8]); 91% (active) in experiment [1] (at 50.0 µM); -1% in experiment [2] (setting [7]); 32% in experiment [2] (setting [8]); 92.8% (active) in experiment [2] (at 50.0 µM). The growth inhibition in experiment [3] (setting [7]) is 0%; in experiment [3] (setting [8]) it was 39%; in experiment [3] (at 50.0 µM), 94.4% (active); in experiment [4] (setting [7]), -3%; in experiment [4] (setting [8]), 34%; in experiment [4] (at 50.0 µM), 93.8% (active). Also, the growth inhibition was -15% in experiment [5] (setting [7]); 77% (active) in experiment [5] (setting [8]); 95.2% (active) in experiment [5] (at 50.0 µM); -1% in experiment [6] (setting [7]); 22% in experiment [6] (setting [8]); 77.2% (active) in experiment [6] (at 50.0 µM).

For `NC(=S)NNC(=O)c1cccnc1`, the growth inhibition is 4% in experiment [1] (setting [7]); 78% (active) in experiment [1] (setting [8]); -5.1% in experiment [1] (at 50.0 µM); 1% in experiment [2] (setting [7]); 39% in experiment [2] (setting [8]); -5.95% in experiment [2] (at 50.0 µM). The growth inhibition in experiment [3] (setting [7]) was 2%; in experiment [3] (setting [8]) it was 46%; in experiment [3] (at 50.0 µM), 45.6%; in experiment [4] (setting [7]), 5%; in experiment [4] (setting [8]), 75% (active); in experiment [4] (at 50.0 µM) it was -31.4%. Moreover, the growth inhibition was 2% in experiment [5] (setting [7]); 82% (active) in experiment [5] (setting [8]); 0.15% in experiment [5] (at 50.0 µM); -1% in experiment [6] (setting [7]); 68% in experiment [6] (setting [8]); 50.8% in experiment [6] (at 50.0 µM).
